Active and inactive are the calls of the source.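 The calls were made as follows, unless noted: active = inhibition above 20% together with a positive visual image hit; inconclusive = visual image hit but inhibition not above 20%; inactive = no visual image hit.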
Legend:
[1] = inhibitors of TNFa-induced NFkB p65 translocation, primary screen, imaging, HUVEC, MLSMR starter and 10KST1 sets (AID 438); conditions: HUVEC TNFa-induced p65 nuclear translocation; cell count: measured here: nuclei count (cytotoxicity indicator), at 2.08 µM; inhibition: at 2 µM, stronger effect = higher value, 0% TNFa-plus-vehicle, 100% no-TNFa wells;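 also: compound added about 3h40 before a 20 min TNFalpha stimulation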;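 as to inhibition: signal is the nuclear over cytoplasmic p65 intensity ratio per well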
[2] = inhibitors of mutant huntingtin aggregation, primary screen, imaging, exon1htt(103Q)mCFP cells, high-content imaging (AID 483;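 active = visual image review flags a hit and inhibition of aggregation exceeds 20%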;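 also: compound exposure lasted 3 days before fixation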;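 as to nuclei count: percent of the per-plate median nuclei count of sample wells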); conditions: exon1htt(103Q)mCFP cell line, aggregate imaging, at 2 µM; inhibition of aggregation: stronger effect = higher value; nuclei count: measured here: cell count, toxicity
[3] = inhibitors of E-selectin induction by TNFa, primary screen, imaging, HUVEC, immunofluorescence, MLSMR starter and 10KST1 sets (AID 487;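 active = visually confirmed hit in the image check and inhibition above 20%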;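 as to inhibition: signal is fraction of cell area covered by stained E-selectin grains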;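 as to nuclei count: 100% = median nuclei count of all wells on the same plate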); conditions: HUVEC TNFalpha-induced E-selectin immunofluorescence imaging, at 2 µM; inhibition: stronger effect = higher value; nuclei count: measured here: cell number, toxicity
[4] = molecular target: Voltage-gated potassium channel subunit beta-2 (Rattus norvegicus) (UniProt P62483); test: KvBeta enzyme negative modulators, primary screen, biochemical, NADPH fluorescence (AID 622;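 active = fluorescence slope higher than the sample average by over 3 SD, cut at about -0.22 in these data, passing the limit was not always enough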;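 also: slope of raw intensity against log time taken from 70 to 1610 s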); conditions: recombinant KvBeta, 4-cyanobenzaldehyde reduction, at 10 µM, stronger effect = higher value
[5] = molecular target: Voltage-gated potassium channel subunit beta-2 (Rattus norvegicus) (UniProt P62483); test: KvBeta positive modulators, primary screen, biochemical, NADPH fluorescence (AID 623;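 active = NADPH fluorescence slope more negative than the mean of all samples by about 3 SD, 99.7% confidence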;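 also: fluorescence intensity change per second fitted from 20 to 320 s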); conditions: Recombinant KvBeta, NADPH fluorescence decrease slope, 10 min; at 10 µM; stronger effect = lower value
[6] = molecular target: Alpha-2C adrenergic receptor (Homo sapiens) (UniProt P18825); test: modulators of alpha2C/GIRK thallium flux, primary screen, cell-based, HEK293 alpha2C/GIRK1/2 (AID 624;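 active = fluorescence slope after compound addition differing from the mean of all screened samples at 99.7% confidence, in either direction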;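 also: slope of fluorescence ratio to pre-addition baseline per second over 15 to 24 s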); conditions: thallium flux BTC fluorescence, at 10 µM, actives lie on both sides
[7] = inhibitors of Sendai virus-induced IRF3 signaling, primary screen, TLR/RLR signaling modifier project, cell-based, Sendai virus stimulus, luciferase, 10K MLSCN set (AID 602276;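 active = inhibition at or above 50% at 10 µM; inactive = inhibition below 50%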;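 also: firefly luciferase from ISG56 promoter only with Renilla not read in this screen; 0% = Sendai virus plus DMSO and 100% = medium plus DMSO without virus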); conditions: HEK293 RL24 IRF3 luciferase reporter, at 10 µM, stronger effect = higher value
[8] = inhibitors of poly I:C-induced TLR3 signaling, primary screen, cell-based, poly I:C stimulus, luciferase, 10K MLSCN set (AID 602277;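 active = inhibition of the reporter signal at or above 50%; inactive = inhibition below 50%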); conditions: HEK293-TLR3 RL24 IRF3 luciferase reporter, at 10 µM, stronger effect = higher value

Sequence of Alpha-2C adrenergic receptor (Homo sapiens) (P18825 whole entry, looked up): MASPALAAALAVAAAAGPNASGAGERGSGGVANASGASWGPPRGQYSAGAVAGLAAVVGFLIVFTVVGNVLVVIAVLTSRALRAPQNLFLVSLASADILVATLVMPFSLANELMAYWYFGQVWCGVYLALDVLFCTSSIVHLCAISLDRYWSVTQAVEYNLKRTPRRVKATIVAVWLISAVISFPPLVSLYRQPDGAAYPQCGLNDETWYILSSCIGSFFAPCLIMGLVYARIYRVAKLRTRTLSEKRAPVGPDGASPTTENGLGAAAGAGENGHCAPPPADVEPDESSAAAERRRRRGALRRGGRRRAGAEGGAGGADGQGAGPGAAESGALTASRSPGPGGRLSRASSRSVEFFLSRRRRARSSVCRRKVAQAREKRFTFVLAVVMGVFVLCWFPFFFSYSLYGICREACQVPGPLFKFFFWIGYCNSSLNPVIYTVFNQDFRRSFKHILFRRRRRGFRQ
Sequence of Voltage-gated potassium channel subunit beta-2 (Rattus norvegicus) (P62483 whole entry, looked up): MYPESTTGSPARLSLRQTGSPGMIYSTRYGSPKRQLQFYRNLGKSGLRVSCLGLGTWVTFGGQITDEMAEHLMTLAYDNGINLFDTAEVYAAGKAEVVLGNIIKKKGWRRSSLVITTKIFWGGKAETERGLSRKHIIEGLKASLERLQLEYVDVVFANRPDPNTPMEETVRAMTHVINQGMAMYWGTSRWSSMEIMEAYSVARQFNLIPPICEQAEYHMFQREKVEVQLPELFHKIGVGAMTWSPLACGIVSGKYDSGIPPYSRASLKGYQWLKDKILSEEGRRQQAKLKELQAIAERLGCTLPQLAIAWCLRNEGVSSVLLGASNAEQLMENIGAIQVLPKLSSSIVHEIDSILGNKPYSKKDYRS

Structure (SMILES) | cell count [1] | inhibition [1] | inhibition of aggregation [2] | nuclei count [2] | inhibition [3] | nuclei count [3] | fluorescence slope [4] | NADPH fluorescence slope [5] | slope [6] | inhibition [7] | inhibition [8]
CCc1c(C)c2c(C)nn(-c3ccccc3)c2[nH]c1=O | 292 | -0.8% (inactive) | 21.9% (inactive) | 94.5% | -49.1% (inactive) | 123% | -0.409 (inactive) | -0.000123 (inactive) | 0.00678 (inactive) | 6.95% (inactive) | -0.265% (inactive)
CCOC(=O)N1CCC(NC(=O)c2cc(C(=O)NC3CCCC3)ccc2CO)CC1 | 467 | 0.8% (inactive) | 14.4% (inactive) | 58.4% | -14.1% (inactive) | 106% | -0.535 (inactive) | -5.1e-05 (inactive) | 0.00598 (inactive) | 11.2% (inactive) | 32% (inactive)
Cc1ccccc1CN1CCN(CC(=O)NCc2ccccc2)C1=O | 518 | -20.8% (inactive) | -45.2% (inactive) | 97.7% | -45.7% (inactive) | 114% | -0.42 (inactive) | -0.000111 (inactive) | 0.00614 (inactive) | 2.1% (inactive) | 24.6% (inactive)
Cc1cc(C)cc(NC(=O)C2CCCN(c3nccc(C)n3)C2)c1 (stereo unspecified) | 373 | -6% (inactive) | -20.4% (inactive) | 115% | -57.3% (inactive) | 117% | -0.463 (inactive) | -8.4e-05 (inactive) | 0.00586 (inactive) | 9.71% (inactive) | 18.5% (inactive)
CCCc1cc(C(=O)Nc2sc3c(c2C#N)CCC3)no1 | 633 | -2.9% (inactive) | 11.9% (inactive) | 95.8% | -34.8% (inactive) | 116% | -0.568 (inactive) | -2.8e-05 (inactive) | 0.00643 (inactive) | 7.08% (inactive) | 10.9% (inactive)
CCn1cc(C2Nc3ccccc3C(=O)N2O)c(C)n1 (stereo unspecified) | 428 | 8.8% (inactive) | -27.6% (inactive) | 112% | -66.4% (inactive) | 104% | -0.301 (inactive) | -4.1e-05 (inactive) | 0.0057 (inactive) | -41.1% (inactive) | -70.4% (inactive)
Cc1ccc(NC(=O)CSc2nnc(Cc3cccn3C)n2-c2ccc(F)cc2)cc1 | 562 | 12.9% (inactive) | -6.4% (inactive) | 98.7% | -118% (inactive) | 91.3% | -0.586 (inactive) | -2.1e-06 (inactive) | 0.00658 (inactive) | 8.62% (inactive) | 23.7% (inactive)
COC(=O)[C@H](C)NC(=O)Nc1cc(OC)ccc1OC | 572 | -15.2% (inactive) | -17.4% (inactive) | 114% | -11% (inactive) | 103% | -0.586 (inactive) | 1.8e-05 (inactive) | 0.00542 (inactive) | -3.29% (inactive) | -52% (inactive)
N#CC(C(=O)c1ccco1)c1ccccn1 (stereo unspecified) | 699 | 2.8% (inactive) | -5.3% (inactive) | 108% | 43.2% (inactive) | 94.7% | -0.367 (inactive) | -2e-05 (inactive) | 0.00116 (inactive) | -8.81% (inactive) | -54% (inactive)
Cc1ccc(N2C(=O)c3ccccc3C2Nc2cccnc2)nc1 (stereo unspecified) | 513 | -7.7% (inactive) | 2.4% (inactive) | 92.8% | -91.7% (inactive) | 138% | -0.585 (inactive) | 2e-05 (inactive) | 0.0064 (inactive) | -2.85% (inactive) | 4.9% (inactive)
COc1ccc(S(=O)(=O)N(CC(=O)N2CCN(c3ccccc3OC)CC2)c2ccccc2)cc1 | 291 | 5.2% (inactive) | -12.6% (inactive) | 104% | 20% (inactive) | 111% | -0.474 (inactive) | -4.9e-05 (inactive) | 0.00648 (inactive) | 8.76% (inactive) | 13.4% (inactive)
C=CCNC(=O)c1cc(-c2ccccc2O)on1 | 856 | -0.5% (inactive) | -0.2% (inactive) | 109% | -63.2% (inactive) | 113% | -0.588 (inactive) | -1.8e-05 (inactive) | 0.0069 (inactive) | -22.6% (inactive) | -96.4% (inactive)
CN1CCN(C(=O)C2CCN(S(=O)(=O)c3ccc4c(c3)oc(=O)n4C)CC2)CC1 | 554 | -4.7% (inactive) | 8.3% (inactive) | 100% | -22% (inactive) | 116% | -0.59 (inactive) | -2.4e-05 (inactive) | 0.00694 (inactive) | 8.49% (inactive) | 23.9% (inactive)
CC1=C(C)[N+](=O)C2CCCCC2N1[O-] (stereo unspecified) | 705 | 3.9% (inactive) | 13.8% (inactive) | 104% | 58% (inactive) | 86.5% | -0.368 (inactive) | -0.000147 (inactive) | 0.00784 (inactive) | -0.132% (inactive) | 16.1% (inactive)
COc1cc2c(=O)nc3n(c2cc1OC)C(c1ccccc1)N=C(N)N3 (stereo unspecified) | 398 | -11.9% (inactive) | 17.7% (inactive) | 86.3% | 0.3% (inactive) | 98.2% | -0.312 (inactive) | -2.8e-05 (inactive) | 0.00451 (inactive) | 17.6% (inactive) | 23.9% (inactive)
Cn1cc(Cl)c(C(=O)NC2CCCC2)n1 | 452 | -8.5% (inactive) | 26.8% (inactive) | 64.4% | -25.2% (inactive) | 104% | -0.594 (inactive) | -3.1e-05 (inactive) | 0.00694 (inactive) | -2.09% (inactive) | 4.05% (inactive)
O=c1c2ccccc2nc(SCc2nnc(-c3ccccc3Br)o2)n1-c1ccccc1 | 379 | 2.9% (inactive) | 5.3% (inactive) | 63.9% | -18.3% (inactive) | 104% | -0.573 (inactive) | -4.9e-05 (inactive) | 0.00444 (inactive) | 0.607% (inactive) | 1.7% (inactive)
O=C(O)CN1C(=O)C2(OCCCO2)c2ccccc21 | 542 | -5.7% (inactive) | -4.1% (inactive) | 96.1% | -0.7% (inactive) | 124% | -0.538 (inactive) | 6.1e-05 (inactive) | 0.0059 (inactive) | 17% (inactive) | 18.6% (inactive)
CCOC(=O)N1CCN(C(=O)c2c(-c3ccccc3)noc2C)CC1 | 816 | 0% (inactive) | -5.9% (inactive) | 107% | -27.3% (inactive) | 106% | -0.421 (inactive) | -4.8e-05 (inactive) | 0.00537 (inactive) | 14% (inactive) | 31.9% (inactive)
CC(=O)c1cccc(S(=O)(=O)NCC(c2ccco2)N2CCCCC2)c1 (stereo unspecified) | 707 | -2% (inactive) | -10% (inactive) | 107% | -140% (inactive) | 145% | -0.62 (inactive) | -1.6e-05 (inactive) | 0.0049 (inactive) | 5.82% (inactive) | 6.55% (inactive)
CC(C)CCN1CC(C(=O)NCc2ccccc2)CC1=O (stereo unspecified) | 538 | 2.2% (inactive) | 2.7% (inactive) | 121% | -57.7% (inactive) | 108% | -0.288 (inactive) | -1.6e-05 (inactive) | 0.00611 (inactive) | 30.7% (inactive) | 14.3% (inactive)
COc1ccc(CCNC(=O)c2cnc3scc(C)n3c2=O)cc1OC | 573 | -5.3% (inactive) | -6% (inactive) | 82.6% | 19.7% (inactive) | 86.4% | -0.411 (inactive) | -6.2e-05 (inactive) | 0.00579 (inactive) | 6.05% (inactive) | 33.9% (inactive)
COCCN(CCOC)Cc1c(C)[nH]c2ccccc2c1=O | 398 | 6.8% (inactive) | 12.7% (inactive) | 93.3% | 1.8% (inactive) | 104% | -0.351 (inactive) | -1.7e-05 (inactive) | 0.00544 (inactive) | 3.05% (inactive) | 24.8% (inactive)
Cc1c(C(=O)O)c(-c2ccccc2)nn1-c1ccccc1 | 119 | 12.1% (inactive) | 3.2% (inactive) | 85.6% | -11.7% (inactive) | 127% | -0.39 (inactive) | -0.000126 (inactive) | 0.00692 (inactive) | 15% (inactive) | -3.71% (inactive)
OC(COc1ccccc1)CN1C2=NCCCN2c2ccccc21 (stereo unspecified) | 295 | 1.6% (inactive) | -3.1% (inactive) | 81.2% | 5.3% (inactive) | 79.2% | -0.608 (inactive) | -4.2e-06 (inactive) | 0.00402 (inactive) | 20% (inactive) | 30.6% (inactive)
Cc1nnc(SCc2cn3ccsc3n2)n(N)c1=O | 858 | -10.7% (inactive) | -21% (inactive) | 105% | -50.6% (inactive) | 121% | -0.641 (inactive) | 1.9e-05 (inactive) | 0.00624 (inactive) | 17.8% (inactive) | 31.6% (inactive)
